Reference: PubChem BioAssay (EPA / NIEHS)
Inconclusive results are not listed. A structure can be active in one record and inactive in another. Active and inactive are the calls of the source. How the source made its calls: active means hit-call score of the fitted dose curve at least 0.9, where 1 is the maximum; inconclusive means response in the unintended direction; inactive means score below 0.9.

What was measured:
[1] = target: Sodium channel protein type 1 subunit alpha (Rattus norvegicus) (UniProt P04774); test: NVS_IC_rNaCh_site2: NovaScreen (NVS) Ion Channel Assay for rat Sodium Channel, Site 2 (NaCh) (AID 2283322);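 further: hit means loss of radioligand binding signal relative to DMSO so AC50 marks displacement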
Procedure, shortened: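 Membranes: rat forebrain. Format: competitive radioligand displacement, filter separation, scintillation readout, 1 h exposure. Primary screen in duplicate at 25 uM; actives retested in concentration series.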

[2] = target: human Peripheral-type Benzodiazepine Receptor (PBR), TSPO (gene 706) (UniProt P30536); test: NVS_MP_hPBR: NovaScreen (NVS) Membrane Protein Assay for human Peripheral-type Benzodiazepine Receptor (PBR) (AID 2283331);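 further: hits reduce radioligand binding relative to DMSO baseline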
Procedure, shortened: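 Human colonic cell membranes were incubated with test chemical for 1 hour; radioligand binding was measured by filter-based scintillation counting. Primary screen ran in duplicate at 25 uM, with actives followed in concentration series; loss of signal versus DMSO baseline.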

[3] = target: Voltage-gated inwardly rectifying potassium channel KCNH2 (Homo sapiens) (UniProt Q12809); test: NVS_IC_hKhERGCh: NovaScreen (NVS) Ion Channel Assay for human Potassium Channel ERG (KhERGCh) (AID 2283333)
Procedure, shortened: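 Cell-free radioligand competition binding on hERG protein extracted from CHO cells, read by filter-based scintillation counting 0.75 h after dosing. Primary screen at 25 uM in duplicate, actives followed in concentration series. Signal loss fitted versus DMSO.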

[4] = target: human Serotonin, 5-Hydroxytryptamine Receptor 3 (5HT3), HTR3A (gene 3359) (UniProt P46098); test: NVS_LGIC_h5HT3: NovaScreen (NVS) Ligand-Gated Ion Channel Assay for human Serotonin, 5-Hydroxytryptamine Receptor 3 (5HT3) (AID 2283325)
Procedure: NVS_LGIC_h5HT3 is a biochemical, single-readout assay that uses extracted gene-proteins from HEK293 in a cell-free assay. Measurements were taken 1 hour after chemical dosing in a 96-well plate.NVS_LGIC_h5HT3 is one of one assay component(s) measured or calculated from the NVS_LGIC_h5HT3 assay. It is designed to make measurements of radioligand binding, a form of binding reporter, as detected with scintillation counting signals by Filter-based radiodetection technology.Data from the assay component NVS_LGIC_h5HT3 was analyzed into 1 assay endpoint. This assay endpoint, NVS_LGIC_h5HT3, was analyzed in the positive analysis fitting direction relative to DMSO as the negative control and baseline of activity. Using a type of binding reporter, loss-of-signal activity can be used to understand changes in the binding as they relate to the gene HTR3A. Furthermore, this assay endpoint can be referred to as a primary readout, because the performed assay has only produced 1 assay endpoint. To generalize the intended target to other relatable targets, this assay endpoint is annotated to the ion channel intended target family, where the subfamily is ligand-gated ion channel.
Binding assays used specific radioligands (tritiated, iodinated) with non-radioactive competitive displacement ligands in agonist or antagonist protocols (as indicated) and various reference compounds and inhibitors to titrate specific binding to receptors and transporters. Most enzyme assays (CYPs, kinases, phosphatases, proteases, HDACs) used recombinant protein and specific substrates (fluorescence mostly, some colorimetric and radioactive) and inhibitors, followed by a biochemical separation of substrate and product. All assays for the biochemical HTS were initially run in duplicate at a single concentration (10 uM for CYP450 assays and 25 uM for all others). Assay-chemical combinations meeting a pre-defined threshold (e.g., 30% inhibition and other criteria defined below) were then run in singleton concentration-response format with maximum concentration of 20 uM for CYPs and 50 uM for all others. Each assay was run with positive and negative controls, and concurrent controls on every plate. The follow-up (secondary) screen tested active chemical-pairs in concentration series, as well as a few additional assays not tested in the primary screen, some selected negative inactives, and several cases re-run in the concentration series for confirmatory purposes.

[5] = target: rat Thyrotropin Releasing Hormone Receptor (TRH), Trhr (gene 25570) (UniProt Q01717); test: NVS_GPCR_rTRH: NovaScreen (NVS) G Protein-Coupled Receptor Assay for rat Thyrotropin Releasing Hormone Receptor (TRH) (AID 2283329);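 further: hit means lower bound tracer signal versus DMSO baseline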
Procedure, shortened: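 Competitive radioligand binding on rat forebrain membrane preparations, with filtration and scintillation readout after 4 h. Primary testing in duplicate at 25 uM; actives confirmed in concentration-response. DMSO defined baseline.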

[6] = target: rat Glutamate, AMPA Site (AMPA), Gria1 (gene 50592) (UniProt P19490); test: NVS_LGIC_rAMPA: NovaScreen (NVS) Ligand-Gated Ion Channel Assay for rat Glutamate, AMPA Site (AMPA) (AID 2283324)
Procedure, shortened: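 Rat forebrain membranes; radioligand binding read 1 h after dosing by filtration and scintillation counting. Duplicate single-point screen at 25 uM, then concentration-response to 50 uM for threshold hits (e.g. 30% inhibition); loss of signal vs DMSO.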

[7] = target: rat Gamma-Aminobutyric Acid Type A Receptor, Non-Selective (GABAR-NonSelective), Gabra1 (gene 29705) (UniProt P62813); test: NVS_LGIC_rGABAR_NonSelective: NovaScreen (NVS) Ligand-Gated Ion Channel Assay for rat Gamma-Aminobutyric Acid Type A Receptor, Non-Selective (GABAR-NonSelective) (AID 2283326)
Procedure, shortened: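 Radioligand displacement on rat whole-brain extract, 1 h, filter scintillation readout; signal loss fitted versus DMSO. Primary screen in duplicate at 25 uM; hits (e.g. ≥30% inhibition) retested in concentration-response up to 50 uM.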

human Serotonin, 5-Hydroxytryptamine Receptor 3 (5HT3), HTR3A (gene 3359), sequence (P46098 whole entry, looked up): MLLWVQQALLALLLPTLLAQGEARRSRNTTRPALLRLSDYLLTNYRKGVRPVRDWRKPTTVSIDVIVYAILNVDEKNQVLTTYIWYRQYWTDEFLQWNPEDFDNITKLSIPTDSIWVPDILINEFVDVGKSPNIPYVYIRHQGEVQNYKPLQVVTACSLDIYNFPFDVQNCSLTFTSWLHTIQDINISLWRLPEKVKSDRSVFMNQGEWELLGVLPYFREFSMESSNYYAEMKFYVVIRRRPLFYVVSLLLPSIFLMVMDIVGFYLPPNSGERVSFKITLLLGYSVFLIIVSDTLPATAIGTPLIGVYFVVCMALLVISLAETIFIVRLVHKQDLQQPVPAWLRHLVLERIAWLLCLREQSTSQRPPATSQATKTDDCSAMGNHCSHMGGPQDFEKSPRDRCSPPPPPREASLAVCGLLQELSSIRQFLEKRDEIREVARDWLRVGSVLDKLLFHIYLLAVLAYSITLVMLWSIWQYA
human Peripheral-type Benzodiazepine Receptor (PBR), TSPO (gene 706), sequence (P30536 whole entry, looked up): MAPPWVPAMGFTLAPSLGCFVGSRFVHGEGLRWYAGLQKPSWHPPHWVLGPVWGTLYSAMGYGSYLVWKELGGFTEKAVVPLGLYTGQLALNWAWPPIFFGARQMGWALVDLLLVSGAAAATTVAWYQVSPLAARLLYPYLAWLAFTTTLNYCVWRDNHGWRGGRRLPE
rat Thyrotropin Releasing Hormone Receptor (TRH), Trhr (gene 25570), sequence (Q01717 whole entry, looked up): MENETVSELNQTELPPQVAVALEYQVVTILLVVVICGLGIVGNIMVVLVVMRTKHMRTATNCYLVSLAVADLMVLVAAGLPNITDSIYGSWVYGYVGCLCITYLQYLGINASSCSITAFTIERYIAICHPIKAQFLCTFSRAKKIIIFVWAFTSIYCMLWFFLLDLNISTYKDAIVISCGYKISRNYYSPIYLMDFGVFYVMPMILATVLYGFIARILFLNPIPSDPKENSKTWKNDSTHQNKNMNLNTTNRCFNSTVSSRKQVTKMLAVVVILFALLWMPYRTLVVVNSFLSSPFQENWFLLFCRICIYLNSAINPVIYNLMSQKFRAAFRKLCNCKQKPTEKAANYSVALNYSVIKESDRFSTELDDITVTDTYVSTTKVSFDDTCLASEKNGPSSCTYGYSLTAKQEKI
rat Glutamate, AMPA Site (AMPA), Gria1 (gene 50592), sequence (P19490 whole entry, looked up): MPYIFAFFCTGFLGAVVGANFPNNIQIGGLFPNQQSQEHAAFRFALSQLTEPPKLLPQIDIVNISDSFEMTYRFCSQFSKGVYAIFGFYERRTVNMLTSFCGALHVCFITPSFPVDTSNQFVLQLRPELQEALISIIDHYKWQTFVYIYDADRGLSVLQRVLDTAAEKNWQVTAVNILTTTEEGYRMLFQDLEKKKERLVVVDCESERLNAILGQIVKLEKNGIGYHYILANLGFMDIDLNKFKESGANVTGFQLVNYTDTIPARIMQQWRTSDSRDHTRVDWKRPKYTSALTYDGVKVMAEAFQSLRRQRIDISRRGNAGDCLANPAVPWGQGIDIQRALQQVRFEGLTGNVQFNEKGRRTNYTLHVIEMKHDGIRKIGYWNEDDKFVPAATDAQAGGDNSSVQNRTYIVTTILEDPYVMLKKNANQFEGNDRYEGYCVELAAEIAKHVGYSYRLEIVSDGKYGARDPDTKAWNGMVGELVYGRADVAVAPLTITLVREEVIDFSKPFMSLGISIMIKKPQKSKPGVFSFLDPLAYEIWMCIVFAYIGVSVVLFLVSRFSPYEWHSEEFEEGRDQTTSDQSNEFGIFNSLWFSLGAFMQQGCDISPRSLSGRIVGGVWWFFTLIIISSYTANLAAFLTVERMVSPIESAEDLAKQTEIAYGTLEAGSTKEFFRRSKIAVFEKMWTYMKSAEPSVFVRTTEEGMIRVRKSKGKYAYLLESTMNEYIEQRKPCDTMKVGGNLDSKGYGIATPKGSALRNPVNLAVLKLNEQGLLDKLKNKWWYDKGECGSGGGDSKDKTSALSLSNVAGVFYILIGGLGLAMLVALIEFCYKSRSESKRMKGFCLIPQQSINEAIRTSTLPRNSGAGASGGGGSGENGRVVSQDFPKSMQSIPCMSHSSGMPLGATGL
Voltage-gated inwardly rectifying potassium channel KCNH2 (Homo sapiens), sequence (Q12809 whole entry, looked up): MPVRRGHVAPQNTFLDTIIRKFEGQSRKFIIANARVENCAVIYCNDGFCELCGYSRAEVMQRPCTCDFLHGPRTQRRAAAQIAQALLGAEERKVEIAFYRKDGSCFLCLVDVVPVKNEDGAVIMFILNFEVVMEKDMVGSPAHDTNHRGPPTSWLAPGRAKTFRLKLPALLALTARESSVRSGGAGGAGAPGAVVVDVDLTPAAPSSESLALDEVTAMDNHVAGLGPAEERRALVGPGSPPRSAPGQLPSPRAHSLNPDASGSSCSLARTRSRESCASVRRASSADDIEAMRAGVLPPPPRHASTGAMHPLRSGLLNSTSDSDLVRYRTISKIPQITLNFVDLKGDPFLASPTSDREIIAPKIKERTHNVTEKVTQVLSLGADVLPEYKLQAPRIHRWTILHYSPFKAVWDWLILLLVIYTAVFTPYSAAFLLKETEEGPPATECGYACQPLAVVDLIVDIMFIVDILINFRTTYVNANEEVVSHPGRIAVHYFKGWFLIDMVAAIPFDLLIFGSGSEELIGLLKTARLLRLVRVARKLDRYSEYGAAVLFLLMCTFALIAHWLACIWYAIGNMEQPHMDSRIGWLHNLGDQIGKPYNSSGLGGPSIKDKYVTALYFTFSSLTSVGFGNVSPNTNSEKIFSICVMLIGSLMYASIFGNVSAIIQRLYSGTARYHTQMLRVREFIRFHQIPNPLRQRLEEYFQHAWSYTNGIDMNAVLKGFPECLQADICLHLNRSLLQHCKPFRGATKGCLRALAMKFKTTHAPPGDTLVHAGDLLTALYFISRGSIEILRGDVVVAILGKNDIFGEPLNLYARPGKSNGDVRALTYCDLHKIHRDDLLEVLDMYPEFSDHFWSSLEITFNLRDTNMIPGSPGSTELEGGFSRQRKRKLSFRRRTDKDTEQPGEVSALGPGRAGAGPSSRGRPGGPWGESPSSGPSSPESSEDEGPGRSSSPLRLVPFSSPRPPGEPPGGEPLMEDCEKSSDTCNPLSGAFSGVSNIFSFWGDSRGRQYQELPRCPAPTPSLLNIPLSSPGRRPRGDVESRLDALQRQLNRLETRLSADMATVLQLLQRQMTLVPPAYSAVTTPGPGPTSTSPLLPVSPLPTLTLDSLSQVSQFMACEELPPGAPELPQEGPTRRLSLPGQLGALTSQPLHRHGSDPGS
rat Gamma-Aminobutyric Acid Type A Receptor, Non-Selective (GABAR-NonSelective), Gabra1 (gene 29705), sequence (P62813 whole entry, looked up): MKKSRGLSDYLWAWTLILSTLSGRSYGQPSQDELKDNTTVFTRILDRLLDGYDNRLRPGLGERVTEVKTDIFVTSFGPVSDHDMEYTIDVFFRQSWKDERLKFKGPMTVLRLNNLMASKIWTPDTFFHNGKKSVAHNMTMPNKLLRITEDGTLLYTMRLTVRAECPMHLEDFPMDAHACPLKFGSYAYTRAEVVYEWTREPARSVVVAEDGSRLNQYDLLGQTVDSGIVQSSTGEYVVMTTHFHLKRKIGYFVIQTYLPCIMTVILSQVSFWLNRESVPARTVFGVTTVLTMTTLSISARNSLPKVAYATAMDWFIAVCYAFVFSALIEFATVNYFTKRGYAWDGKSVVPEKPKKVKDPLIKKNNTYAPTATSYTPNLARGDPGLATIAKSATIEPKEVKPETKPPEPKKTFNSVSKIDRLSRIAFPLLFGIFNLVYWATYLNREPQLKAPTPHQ

In the case of `CCCCC(C#N)(Cn1cncn1)c1ccc(Cl)cc1` (stereo unspecified), the AC50 [1] is reported as 25 µM (active), the outcome [2] is reported as “inactive” and the outcome [3] is reported as “inactive”.

With `Cc1cc(C)nc(Nc2ccccc2)n1` the outcome [1] was “inactive”.

For `Cc1c(COC(=O)[C@@H]2[C@H](/C=C(\Cl)C(F)(F)F)C2(C)C)cccc1-c1ccccc1`, the outcome [4] was “inactive” and the outcome [2] was “inactive”.

For `Cc1cnc(C2=NC(C)(C(C)C)C(=O)N2)c(C(=O)O)c1` (stereo unspecified), the outcome [5] was “inactive”.

With `CCNC(=O)NC(=O)C(C#N)=NOC` the outcome [1] was “inactive”, the outcome [6] was “inactive” and the outcome [5] was “inactive”.

For `CC(C)C1(C)N=C(c2ncccc2C(=O)O)NC1=O` (stereo unspecified), the outcome [1] was “inactive” and the outcome [5] was “inactive”.

`COC(=O)NS(=O)(=O)c1ccc(N)cc1` was tested, and the outcome [7] was “inactive”.

For `C=C(C)CN(CC)c1c([N+](=O)[O-])cc(C(F)(F)F)cc1[N+](=O)[O-]`, the outcome [6] was “inactive”.

For `Nc1c(Cl)c(Cl)nc(C(=O)O)c1Cl`, the outcome [5] was “inactive”.

With `CS(=O)(=O)c1cc(C(F)(F)F)ccc1C(=O)c1cnoc1C1CC1` the outcome [4] was “inactive”.

`N#Cc1c(Cl)cccc1Cl` was tested, and the AC50 [1] was 38.2 µM (active).

With `Cn1c(-c2ccccc2)cc(-c2ccccc2)[n+]1C` the AC50 [1] was 2.36 µM (active).

For `CC(C)(C)C(=O)C(Oc1ccc(Cl)cc1)n1cncn1` (stereo unspecified), the outcome [1] was “inactive” and the AC50 [2] was 44 µM (active).

For `CCN(CC)C(=O)C(C)Oc1cccc2ccccc12` (stereo unspecified), the outcome [1] was “inactive”, the AC50 [5] was 42.2 µM (active) and the outcome [5] was “inactive”. The AC50 [2] was 1.11 µM (active).

In the case of `Nc1cnn(-c2ccccc2)c(=O)c1Cl`, the outcome [5] is reported as “inactive”.

In the case of `CC1(C)C(C(=O)OC(C#N)c2cccc(Oc3ccccc3)c2)C1(C)C` (stereo unspecified), the outcome [4] is reported as “inactive” and the outcome [2] is reported as “inactive”.

For `N#Cc1c[nH]cc1-c1cccc2c1OC(F)(F)O2`, the outcome [1] was “inactive” and the outcome [2] was “inactive”.

`CCCN(CC)CC1COC2(CCC(C(C)(C)C)CC2)O1` (stereo unspecified) was tested, and the AC50 [1] was 0.822 µM (active) and the AC50 [3] was 5.15 µM (active).
